Measurements published in PubChem BioAssay AID1159580 (chemical genetic matrix, 2015).
Several values for one entry are separate records, joined by “and”; a condition that tells them apart may be missing. Equal entries are not always repeated. About 2,000 (36%) of roughly 5,500 compounds were called active. About 18% were inconclusive and are not listed. Cut-off read from the data, not from the text of the source: active = normalized growth mostly below about 0.91 (no sharp cut-off); inconclusive = no clear call, values can overlap the other calls; inactive = mostly above about 0.92. The list shows a part of the results.

Assay: chemical genetic growth profiling, strain panel (AID 1159580);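 note: tested at 20 µM; growth read once vehicle control cultures reached saturation at 30 °C; 1 = growth at the plate median or of vehicle wells; lower values mean less growth of the strain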
Settings: S. cerevisiae deletion strains, growth OD

Measured: normalized growth

COc1ccc2cc([C@H](C)C(=O)O)ccc2c1
inactive: locus YAL013W, strain DEP1, active compounds read low 1 | locus YAL021C, strain ccr4, active compounds read low 0.943 | locus YAL026C, strain drs2, active compounds read low 0.961 | locus YAL030W, strain snc1, active compounds read low 0.981 | locus YAL040C, strain CLN3, active compounds read low 1.07 | locus YBL061C, strain skt5, active compounds read low 0.984 | locus YBR009C, strain hhf1, active compounds read low 0.98 | locus YBR021W, strain FUR4, active compounds read low 0.958 | locus YBR023C, strain chs3, active compounds read low 0.987 | locus YBR171W, strain sec66, active compounds read low 0.963 | locus YBR229C, strain ROT2, active compounds read low 1 | locus YBR231C, strain swc5, active compounds read low 0.996 | locus YBR279W, strain paf1, active compounds read low 0.967 | locus YCL011C, strain gbp2, active compounds read low 0.98 | locus YCL016C, strain dcc1, active compounds read low 0.993 | locus YCL029C, strain bik1, active compounds read low 0.999 | locus YCL061C, strain MRC1 (second series), active compounds read low 0.994 | locus YCL061C, strain MRC1, active compounds read low 0.974 | locus YCL069W, strain vba3, active compounds read low 0.968 | locus YCR088W, strain abp1, active compounds read low 0.972 | locus YDL005C, strain med2, active compounds read low 0.96 | locus YDL035C, strain GPR1, active compounds read low 0.984 | locus YDL040C, strain nat1, active compounds read low 0.973 | locus YDL074C, strain BRE1, active compounds read low 0.989 | locus YDL101C, strain DUN1, active compounds read low 1.02 | locus YDL134C, strain PPH21, active compounds read low 1 | locus YDL185W, strain tfp1, active compounds read low 0.957 | locus YDL192W, strain arf1, active compounds read low 0.985 | locus YDR001C, strain nth1, active compounds read low 0.98 | locus YDR069C, strain doa4, active compounds read low 0.963 | locus YDR101C, strain arx1, active compounds read low 1.01 | locus YDR137W, strain rgp1, active compounds read low 0.932 | locus YDR150W, strain NUM1, active compounds read low 1.01 | locus YDR159W, strain sac3, active compounds read low 0.926 | locus YDR162C, strain NBP2, active compounds read low 0.99 | locus YDR195W, strain ref2 0.932 | locus YDR297W, strain sur2, active compounds read low 0.978 | locus YDR318W, strain mcm21, active compounds read low 0.996 | locus YDR334W, strain swr1, active compounds read low 0.961 | locus YDR335W, strain msn5, active compounds read low 0.988 | locus YDR363W, strain ESC2, active compounds read low 0.979 | locus YDR388W, active compounds read low 0.998 | locus YDR392W, strain spt3, active compounds read low 0.842 | locus YDR502C, strain sam2, active compounds read low 0.964 | locus YEL003W, strain gim4, active compounds read low 0.951 | locus YEL037C, strain rad23, active compounds read low 0.958 | locus YEL061C, strain CIN8 (second series), active compounds read low 0.964 | locus YEL061C, strain CIN8, active compounds read low 1 | locus YER002W, strain NOP16, active compounds read low 0.969 | locus YER015W, strain faa2, active compounds read low 0.978 | locus YER016W, strain bim1, active compounds read low 0.976 | locus YER110C, active compounds read low 0.992 | locus YER111C, strain swi4, active compounds read low 0.966 | locus YER155C, strain BEM2 (second series), active compounds read low 0.964 | locus YER155C, strain BEM2, active compounds read low 0.975 | locus YER167W, strain BCK2, active compounds read low 0.986 | locus YFR010W, strain ubp6, active compounds read low 0.959 | locus YGL078C, strain dbp3, active compounds read low 0.957 | locus YGL086W, strain mad1, active compounds read low 0.98 | locus YGL167C, strain pmr1, active compounds read low 0.977 | locus YGL173C, strain kem1, active compounds read low 0.97 | locus YGL227W, strain vid30, active compounds read low 0.98 | locus YGL240W, strain doc1, active compounds read low 0.962 | locus YGL248W, strain PDE1, active compounds read low 1 | locus YGL253W, strain hxk2, active compounds read low 0.985 | locus YGR078C, strain PAC10, active compounds read low 1 | locus YGR135W, strain pre9, active compounds read low 0.984 | locus YGR229C, strain SMI1, active compounds read low 0.999 | locus YGR252W, strain gcn5, active compounds read low 0.933 | locus YHR013C, strain ard1, active compounds read low 0.928 | locus YHR027C, strain rpn1, active compounds read low 0.971 | locus YHR030C, strain SLT2, active compounds read low 1.01 and 0.896 | locus YHR079C, strain IRE1 (second series), active compounds read low 1 | locus YHR079C, strain IRE1, active compounds read low 0.881 | locus YHR094C, strain hxt1, active compounds read low 0.986 | locus YHR129C, strain ARP1, active compounds read low 1.01 | locus YHR142W, strain chs7, active compounds read low 0.965 | locus YHR200W, strain rpn10, active compounds read low 0.982 | locus YIL066C, strain RNR3, active compounds read low 1.01 | locus YIL073C, strain SPO22, active compounds read low 1.03 | locus YIR030C, strain dcg1, active compounds read low 0.995 | locus YJL092W, strain hpr5, active compounds read low 0.959 | locus YJL095W, strain BCK1 (second series), active compounds read low 0.987 | locus YJL095W, strain BCK1, active compounds read low 1.04 and 0.918 | locus YJL115W, strain asf1, active compounds read low 0.96 | locus YJL129C, strain trk1, active compounds read low 0.9 | locus YJL134W, strain LCB3, active compounds read low 1 | locus YJL154C, strain vps35, active compounds read low 0.976 | locus YJL164C, strain tpk1, active compounds read low 0.967 | locus YJL166W, strain qcr8, active compounds read low 0.97 | locus YJL168C, strain set2, active compounds read low 0.991 | locus YJL187C, strain SWE1 (second series), active compounds read low 1.02 | locus YJL187C, strain SWE1, active compounds read low 0.972 | locus YJR043C, strain POL32, active compounds read low 0.981 | locus YJR066W, strain TOR1, active compounds read low 0.845
active: locus YIL125W, strain kgd1, active compounds read low 0.93
